Data: PubChem BioAssay (NCI)
About 83,000 compounds went through this panel and 20% of them were active in at least one assay; those are over-represented in the sample as a whole.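 Single-dose data. Exposure time 48 hours. Values below 10 considered active.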 Active and inactive are the calls of the source.

Tests used:
Experiment in all cases: NCI-60 one-dose screen, 48 h (100 = growth as untreated, 0 = no growth, -100 = all killed)
Conditions in all cases: 10 µM unless noted
NCI-H23 lung = system: NCI-H23 lung
NCI-H226 lung = system: NCI-H226 lung
NCI-H322M lung = system: NCI-H322M lung
HOP-62 NSCLC = system: HOP-62 NSCLC
NCI-H460 lung = system: NCI-H460 lung
HOP-92 NSCLC = system: HOP-92 NSCLC
NCI-H522 lung = system: NCI-H522 lung
A549/ATCC NSCLC = system: A549/ATCC NSCLC
786-0 renal = system: 786-0 renal
COLO 205 colon = system: COLO 205 colon
DU-145 prostate = system: DU-145 prostate
K-562 leukemia = system: K-562 leukemia
MALME-3M melanoma = system: MALME-3M melanoma
MDA-MB-231 breast = system: MDA-MB-231 breast
RXF 393 renal = system: RXF 393 renal
SF-268 CNS = system: SF-268 CNS
SF-295 CNS = system: SF-295 CNS
SF-539 CNS = system: SF-539 CNS
UACC-257 melanoma = system: UACC-257 melanoma
M14 melanoma = system: M14 melanoma

Measured: growth

O=C(O)COc1ccc(Cl)c(Cl)c1
inactive: NCI-H23 lung 99% | NCI-H226 lung 94.1% | NCI-H322M lung 120% | HOP-62 NSCLC 100% | NCI-H460 lung 109% | HOP-92 NSCLC 90.2% | NCI-H522 lung 102% | A549/ATCC NSCLC 107% | 786-0 renal 104% | COLO 205 colon 115% | DU-145 prostate 126% | K-562 leukemia 109% | MALME-3M melanoma 124% | MDA-MB-231 breast 115% | RXF 393 renal 108% | SF-268 CNS 117% | SF-295 CNS 103% | SF-539 CNS 104% | UACC-257 melanoma 104% | M14 melanoma 112%

Fc1cc(Nc2ccc3c(OCCCN4CCOCC4)cccc3n2)ccc1Cl
inactive: NCI-H23 lung 61.1% | NCI-H226 lung 68.8% | NCI-H322M lung 45.3% | HOP-62 NSCLC 39.2% | NCI-H460 lung 21.1% | HOP-92 NSCLC 27.3% | A549/ATCC NSCLC 25.7% | DU-145 prostate 48.1% | MALME-3M melanoma 21.4% | SF-268 CNS 48.5% | SF-539 CNS 15.7% | UACC-257 melanoma 75.9%
active: NCI-H522 lung -15.5% | 786-0 renal 1.04% | COLO 205 colon -50.2% | K-562 leukemia -34.8% | MDA-MB-231 breast -18.9% | RXF 393 renal 1.26% | SF-295 CNS -46.2% | M14 melanoma -31.1%

COc1ccc(Oc2nc(Nc3ccc(N4CCOCC4)cc3)ncc2NC(=O)Nc2cc(OC)cc(OC)c2)cc1
inactive: NCI-H23 lung 33.2% | NCI-H226 lung 32.7% | NCI-H322M lung 23.3% | HOP-62 NSCLC 48.2% | 786-0 renal 22.5% | DU-145 prostate 12.8% | K-562 leukemia 19.9% | SF-268 CNS 34.3% | SF-295 CNS 34.4% | UACC-257 melanoma 35.9% | M14 melanoma 21.4%
active: NCI-H460 lung -36.5% | HOP-92 NSCLC -11.5% | NCI-H522 lung 4.69% | A549/ATCC NSCLC 2.22% | COLO 205 colon -54.8% | MALME-3M melanoma 7.76% | MDA-MB-231 breast 1.79% | RXF 393 renal -29.2% | SF-539 CNS -32.5%

CN1CCN(C(=O)C(C)(C)c2ccc(C(=O)Nc3cn4cc(-c5ccncc5)ccc4n3)cc2)CC1
active: NCI-H226 lung 9.69% | HOP-62 NSCLC 4.05% | HOP-92 NSCLC 3.02% | NCI-H522 lung -1.24% | 786-0 renal -19.9% | COLO 205 colon 2.48% | MALME-3M melanoma -11.9% | RXF 393 renal -61.1% | SF-268 CNS 9.95% | SF-295 CNS 8.85% | SF-539 CNS -1.81%
inactive: NCI-H23 lung 10.1% | NCI-H322M lung 17% | NCI-H460 lung 10.8% | A549/ATCC NSCLC 10.2% | DU-145 prostate 16.1% | K-562 leukemia 10.2% | MDA-MB-231 breast 21.1% | UACC-257 melanoma 13% | M14 melanoma 13.1%

Nc1ccc(-c2csc(-n3[nH]c(=O)ccc3=O)n2)cc1
inactive: NCI-H23 lung 98% | NCI-H226 lung 92.2% | NCI-H322M lung 103% | HOP-62 NSCLC 107% | NCI-H460 lung 102% | HOP-92 NSCLC 103% | NCI-H522 lung 93.4% | A549/ATCC NSCLC 101% | 786-0 renal 87.1% | COLO 205 colon 109% | DU-145 prostate 107% | K-562 leukemia 103% | MALME-3M melanoma 101% | MDA-MB-231 breast 101% | RXF 393 renal 93.8% | SF-268 CNS 102% | SF-295 CNS 102% | SF-539 CNS 105% | UACC-257 melanoma 103% | M14 melanoma 96.2%

CN1C(=O)/C(=C/c2ccc(C(=O)Nc3ncc(Cc4cccc(Cl)c4)s3)cc2)SC1=S
inactive: NCI-H23 lung 59.5% | NCI-H226 lung 64.5% | NCI-H322M lung 76.2% | HOP-62 NSCLC 62.9% | NCI-H460 lung 20.3% | HOP-92 NSCLC 71.9% | NCI-H522 lung 57.5% | A549/ATCC NSCLC 56% | 786-0 renal 63.4% | COLO 205 colon 57.8% | DU-145 prostate 66.3% | K-562 leukemia 55.1% | MALME-3M melanoma 67.9% | MDA-MB-231 breast 77.4% | RXF 393 renal 64.4% | SF-268 CNS 61.7% | SF-295 CNS 31% | SF-539 CNS 67.5% | UACC-257 melanoma 79.8% | M14 melanoma 17%

COC(=O)C(Cc1ccccc1)NC(=O)c1ccc(NC(=O)c2[nH]c(C)c(Cl)c2Cl)c(OC(C)C)c1 (stereo not given)
active: NCI-H460 lung 6.05% | A549/ATCC NSCLC 6.57% | SF-539 CNS -17.9%
inactive: NCI-H23 lung 70% | NCI-H226 lung 88.6% | NCI-H322M lung 102% | HOP-62 NSCLC 90.3% | HOP-92 NSCLC 101% | NCI-H522 lung 93.9% | 786-0 renal 39.5% | COLO 205 colon 102% | DU-145 prostate 77.6% | K-562 leukemia 42.1% | MALME-3M melanoma 71.4% | MDA-MB-231 breast 66.3% | RXF 393 renal 128% | SF-268 CNS 86.4% | SF-295 CNS 87.5% | UACC-257 melanoma 101% | M14 melanoma 51.3%

Cc1ncc(C(=O)Nc2ccc(CN3CCN(C)CC3)c(C(F)(F)F)c2)cc1C#Cc1cnc(N)c2ncccc12
inactive: NCI-H23 lung 38.4% | NCI-H226 lung 42.6% | NCI-H322M lung 30.3% | HOP-62 NSCLC 20.6% | NCI-H460 lung 27.1% | HOP-92 NSCLC 14.7% | NCI-H522 lung 26.2% | A549/ATCC NSCLC 21.2% | DU-145 prostate 34% | SF-268 CNS 29.8% | SF-295 CNS 48.8% | SF-539 CNS 29.8% | UACC-257 melanoma 30.6%
active: 786-0 renal -71.4% | COLO 205 colon 1.6% | K-562 leukemia -59.5% | MALME-3M melanoma -79% | MDA-MB-231 breast -78.9% | RXF 393 renal -18.9% | M14 melanoma -79.9%

Cc1ccnc(Nc2ccc([N+](=O)[O-])c(NCCN3CCOCC3)n2)c1
active: NCI-H460 lung 6.8% | COLO 205 colon -45.4% | K-562 leukemia 6.76% | SF-539 CNS 6.71%
inactive: NCI-H23 lung 42% | NCI-H226 lung 24.5% | NCI-H322M lung 50.2% | HOP-62 NSCLC 40.8% | HOP-92 NSCLC 138% | NCI-H522 lung 20.9% | A549/ATCC NSCLC 19.6% | 786-0 renal 24.8% | DU-145 prostate 10.1% | MALME-3M melanoma 89.3% | MDA-MB-231 breast 42.4% | RXF 393 renal 70.4% | SF-268 CNS 31.9% | SF-295 CNS 35.8% | UACC-257 melanoma 86.2% | M14 melanoma 24.1%

CSC(SC)=C(C#N)c1nc2ccccc2s1
inactive: NCI-H23 lung 58.3% | NCI-H226 lung 59% | NCI-H322M lung 79.4% | HOP-62 NSCLC 72.5% | NCI-H460 lung 57.7% | A549/ATCC NSCLC 74.8% | 786-0 renal 61.8% | COLO 205 colon 112% | DU-145 prostate 87.2% | K-562 leukemia 47.4% | MALME-3M melanoma 67.9% | MDA-MB-231 breast 52.9% | RXF 393 renal 95.8% | SF-268 CNS 55.1% | SF-295 CNS 88.2% | SF-539 CNS 60.2% | UACC-257 melanoma 54% | M14 melanoma 48.1%
active: HOP-92 NSCLC -12.8% | NCI-H522 lung 6.27%

Cc1c2cccnc2c(C)c2c1c1cc(CO)ccc1n2C
inactive: NCI-H23 lung 30.6% | NCI-H322M lung 26.8% | HOP-62 NSCLC 30.5% | HOP-92 NSCLC 32.9% | NCI-H522 lung 30.3% | A549/ATCC NSCLC 20.9% | 786-0 renal 22.6% | COLO 205 colon 19.1% | DU-145 prostate 25.3% | MALME-3M melanoma 16.8% | MDA-MB-231 breast 19.9% | RXF 393 renal 30.2% | SF-268 CNS 28.8% | SF-295 CNS 24.7% | SF-539 CNS 23.2% | M14 melanoma 29.8%
active: NCI-H226 lung -33.4% | NCI-H460 lung 0.162% | K-562 leukemia 9.28% | UACC-257 melanoma -1.38%

C[C@H](CCCC(=O)NCC#CCN1CCN(C)CC1)[C@H]1CC[C@H]2[C@@H]3CC[C@@H]4CC(=O)CC[C@]4(C)[C@H]3CC[C@]12C
inactive: NCI-H23 lung 87.7% | NCI-H226 lung 103% | NCI-H322M lung 97.7% | HOP-62 NSCLC 96.2% | NCI-H460 lung 96% | HOP-92 NSCLC 73.7% | NCI-H522 lung 102% | A549/ATCC NSCLC 95.7% | 786-0 renal 97% | COLO 205 colon 95.1% | DU-145 prostate 102% | K-562 leukemia 57.9% | MALME-3M melanoma 65.7% | MDA-MB-231 breast 102% | RXF 393 renal 86.3% | SF-268 CNS 95.5% | SF-295 CNS 106% | SF-539 CNS 78.6% | UACC-257 melanoma 96.3% | M14 melanoma 85.1%

Cc1ccc(-c2nc(N3CCNCC3)c3oc(-c4ccc(C)cc4)nc3n2)cc1
inactive: NCI-H23 lung 75.6% | NCI-H226 lung 97.6% | NCI-H322M lung 47.9% | HOP-62 NSCLC 76.1% | HOP-92 NSCLC 88.9% | NCI-H522 lung 76.1% | DU-145 prostate 11.9% | MALME-3M melanoma 93.6% | RXF 393 renal 73.4% | SF-268 CNS 28.5% | SF-295 CNS 108% | SF-539 CNS 95.8% | UACC-257 melanoma 103%
active: NCI-H460 lung -68.3% | A549/ATCC NSCLC -83.3% | 786-0 renal -92.2% | COLO 205 colon -81.2% | K-562 leukemia -75% | MDA-MB-231 breast -72.1% | M14 melanoma -94.3%

C#CCOc1cccc(-c2ncnc3cc(NC(=O)C=C)ccc23)c1
inactive: NCI-H23 lung 69% | NCI-H226 lung 69.9% | NCI-H322M lung 70.3% | HOP-62 NSCLC 36.4% | NCI-H460 lung 29.1% | HOP-92 NSCLC 14.9% | NCI-H522 lung 10.5% | A549/ATCC NSCLC 44.5% | 786-0 renal 29.9% | COLO 205 colon 24.4% | DU-145 prostate 15.6% | K-562 leukemia 24.2% | MALME-3M melanoma 60.5% | MDA-MB-231 breast 15.8% | RXF 393 renal 30.8% | SF-268 CNS 49.6% | SF-295 CNS 43.2% | UACC-257 melanoma 62.5% | M14 melanoma 45.6%
active: SF-539 CNS 8.33%

C=C1C(=O)O[C@H]2[C@H]1CC/C(Cn1cc(CCC)nn1)=C\CC[C@@]1(C)O[C@@H]21
active: NCI-H226 lung -37.4% | HOP-92 NSCLC -11.2% | NCI-H522 lung -70.7% | 786-0 renal 3.66% | COLO 205 colon -72.1% | K-562 leukemia 4.94% | MALME-3M melanoma 4.68% | RXF 393 renal -70.2% | SF-539 CNS -25%
inactive: NCI-H23 lung 41.1% | NCI-H322M lung 90.2% | HOP-62 NSCLC 73.9% | NCI-H460 lung 61.4% | A549/ATCC NSCLC 68.2% | DU-145 prostate 28.7% | MDA-MB-231 breast 12.2% | SF-268 CNS 67.9% | SF-295 CNS 71.6% | UACC-257 melanoma 19.1% | M14 melanoma 12.1%
